Targets include SLITRK3; SLCO4C1; SLIT1; SLITRK5; SLMAP.
Holding throughout (assay): pooled miR-30 sensor sort-seq; sequence = guide strand
What all share (conditions): shRNA

Our source for the sensor-assay potency score (higher = more potent) values is the OligoGym collection.
Further: reference of the scale not given here.

Take TTGCAGTTGACAGTCAAGCCAA: the sensor-assay potency score (higher = more potent) in the assay with SLITRK3 is -0.544.

With TTATTTAAAAAGTATCACCTTA, the sensor-assay potency score (higher = more potent) with SLCO4C1 came out at 0.0246.

With TCTTTTTCCAGCAAGGTCCGGT, in the assay with SLITRK3, the sensor-assay potency score (higher = more potent) is -0.176.

As to TAAAAAAGAACCTTTAACCTAT, the sensor-assay potency score (higher = more potent) in the assay with SLITRK3 stood at 0.15.

For the sequence TGAAGGTAGACAGCTGTCCCGG, the sensor-assay potency score (higher = more potent) with SLIT1 is -1.03.

For TTCCAGACTGAATCTCGCGGAT, the sensor-assay potency score (higher = more potent) in the assay with SLITRK5 was -0.818.

Take TTGCTCACACAGCTCGCCCGAA: the sensor-assay potency score (higher = more potent) in the assay with SLIT1 is -0.836.

TACATCTGAATAGTCAGGGCAC: the sensor-assay potency score (higher = more potent) in the assay with SLITRK5 was 0.215.

The sequence TAATTGACAAACTCATTGGGAT showed a sensor-assay potency score (higher = more potent) with SLITRK5 of 0.191.

As to TTCTCATTGAGGTCTATCTGGA, the sensor-assay potency score (higher = more potent) in the assay with SLITRK3 was -0.877.

As to TAGTCAGAAATAAGTCTCCTTG, the sensor-assay potency score (higher = more potent) with SLITRK5 was -0.638.

For the sequence TTATCCACAACATCCTTCCTCT, the sensor-assay potency score (higher = more potent) with SLITRK3 amounted to 0.0957.

Consider TAAGTTTTTTAAACATCCCAGT, for which, in the assay with SLIT1, the sensor-assay potency score (higher = more potent) is -1.01.

Take TACAGTGTGACACCTCTGCAAA: the sensor-assay potency score (higher = more potent) with SLITRK5 was -1.11.

In the assay with SLITRK5, TTGGATGAGTGACTTCAGCTGG gave a sensor-assay potency score (higher = more potent) of 0.319.

With TTGTGGATGCAGCTGATGCGGT, the sensor-assay potency score (higher = more potent) with SLIT1 was -0.921.

Consider TATTCTTGTACTTCTGCTGTTT, for which the sensor-assay potency score (higher = more potent) in the assay with SLMAP is -0.0967.

Regarding TTCATGTAGATATAGTCTCTTT, the sensor-assay potency score (higher = more potent) with SLITRK3 was -0.676.

In the assay with SLMAP, TAATTCTCTTAATTCTTCCTGA gave a sensor-assay potency score (higher = more potent) of 0.412.

TTCAATTTCTGACACCTTGTTG: the sensor-assay potency score (higher = more potent) with SLIT1 was -0.171.

Consider AACATTGCTACCTAGATGCAAA, for which, in the assay with SLITRK5, the sensor-assay potency score (higher = more potent) was -1.34.

Consider TTGACACTGAGCAACTTCTCAC, for which, in the assay with SLIT1, the sensor-assay potency score (higher = more potent) is -0.268.

In the case of TTCTTGCTCTTGATCTGCCCGA, the sensor-assay potency score (higher = more potent) with SLIT1 is -0.859.

TTAACTTCACAGTAGCATGGAT: in the assay with SLITRK3, the sensor-assay potency score (higher = more potent) was -0.128.

In the case of TTGAGGATCTGCCACAGGCGGA, the sensor-assay potency score (higher = more potent) in the assay with SLIT1 was -1.35.

On to TTGCTTAAGGAACTGATCTTGT, for which the sensor-assay potency score (higher = more potent) with SLIT1 was -0.323.

Regarding TTGAACTCAAAGTACAAGTAGT, the sensor-assay potency score (higher = more potent) with SLITRK3 was -0.338.

Regarding TTGATGTGCAAATTACAGGTAC, the sensor-assay potency score (higher = more potent) with SLITRK3 was -0.245.

On to TCGCTCTGGTTCTTCTTCCTGC, for which the sensor-assay potency score (higher = more potent) in the assay with SLITRK5 was -1.1.

For TTGCACATTTGGGTAACCGGGT, the sensor-assay potency score (higher = more potent) with SLITRK3 was -0.695.
